# A selection: hits, their analogues and other compounds. The true share with any hit is near 2.5%.
# TDP43 rescue: rescues yeast growth from TDP-43 toxicity; TDP-43 expressing yeast growth rescue, BacTiter-Glo, 24 h; Potency, µM (top dose mostly 46.1 µM), without a hit: at the top dose growth rescue (activation), actives largely listed as activators; 410,000 tested, 1.8% active; AID 652104; further: potency means the concentration at half of the fitted maximal effect; % of control where 0% means no effect; nearly all actives have a fitted effect of over 50% in size
#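 Growth rescue of TDP-43-toxic yeast measured as ATP luminescence (BacTiter-Glo). Cells grown to mid-log in raffinose, induced in galactose at OD600=0.02, exposed to compound 24 hr at 30 deg C.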
# Mito fusion yeast: inhibitors of mitochondrial division or activators of mitochondrial fusion | S. cerevisiae fusion-defective mutant growth rescue, CellTiterGlo 48 h | Potency, µM (top dose mostly 46.1 µM), for the others: top-dose growth rescue (activation), hits mostly activators | 320,000 tested, 0.23% active | AID 485298; further: potency means the concentration at half of the fitted maximal effect; % of control where 0% means no effect; nearly all actives have a fitted effect of over 45% in size
#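 Growth-rescue viability read-out: after 48 h at the non-permissive 37C in glycerol/ethanol YPEG, yeast mitochondrial fusion mutants are measured by CellTiterGlo luminescence; compounds (23 nl pinned per well) restoring growth score as division inhibitors or fusion activators.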
# Akt phos inh: blocks phosphorylation of Akt. Neuro2A IGF-stimulated pAkt S473 HTRF, 20 min; active compounds read low. activity change, % for hits at 50 µM. 360,000 tested, 0.32% active; in the data active means activity change below about -80%; inconclusive means mostly about -51% to -80%; further: on the % scale 0 is the no-effect control and ±100 the full control effect
#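 Neuro2A cells in DMEM with 0.5% FBS, overnight at 37 deg C, given compound at single 50 µM final, then IGF (6 nM final) for 20 min at 37 deg C. Lysed; phospho-Akt Ser473 by HTRF after 24 h, 665/615 ratio.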
# CCT chaperon mod: changes cytosolic chaperonin activity; purified chaperonin ATPase assay, HTRF ADP detection, 30 min; activity change, % (no concentration beside the values), hits read low; 360,000 tested, 0.3% active; in the data active means activity change below about -30%; further: on the % scale 0 is the no-effect control and ±100 the full control effect
#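 First, chaperonin was dispensed at 40 nM or 20 nM final depending on batch activity. Next, compounds were pinned at 76 uM and ATP added at 10 uM. After 30 min at 37 °C, ADP detection reagents ran 30 min at ambient temperature.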
# aSyn rescue: alpha-synuclein toxicity inhibition in yeast; Potency, µM (series often up to 46.1 µM), inactives show at the top dose growth rescue (activation), most hits filed as activators; 370,000 tested, 0.14% active; Yeast expressing alpha-synuclein, growth rescue, BacTiter-Glo, 24 h; further: potency means the concentration at half of the fitted maximal effect; % of control where 0% means no effect; nearly all actives have a fitted effect of over 65% in size
#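 Galactose-induced alpha-syn yeast (OD600=0.02, raffinose-pregrown) + pinned cpd, 24 hr, 30 deg C; growth by BacTiter-Glo luminescence. Growth restoration scores as activation.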
# Apoferritin bind: candidate novel general anesthetic via apoferritin binding. 350,000 tested, 0.074% active. Potency, µM (top dose mostly 77.5 µM), without a hit: top-dose activity change, negative = displacement, hits mostly inhibitors. apoferritin/1-aminoanthracene competitive binding, fluorescence. AID 485281; further: potency means the concentration at half of the fitted maximal effect; on the % scale 0 is the no-effect control and ±100 the full control effect; nearly all actives have a fitted effect of over 20% in size
# Target sequence (P02791 2-175 limits assumed): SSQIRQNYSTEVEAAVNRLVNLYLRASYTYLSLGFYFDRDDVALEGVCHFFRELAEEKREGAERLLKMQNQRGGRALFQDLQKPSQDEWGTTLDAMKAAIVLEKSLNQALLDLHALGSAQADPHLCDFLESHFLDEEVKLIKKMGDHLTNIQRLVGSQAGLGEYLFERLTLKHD
#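 Probe: 1-aminoanthracene (50% saturated, PBS). Protein: horse-spleen apoferritin, 10 uM. Incubation: 10 min, room temperature. Detection: 380 nm excitation, 535 nm emission. Analysis: normalized response, four-parameter Hill.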
# The depositor's hits bear a star; i = inactive; u = inconclusive; x = no result given; [ ] = remark or other dose. Unless noted, the call rests on the fitted dose curve; in most records, active means well fitted curve in the direction sought with a large enough effect; inconclusive means small, poorly fitted or top-dose-only effect, or another doubt; inactive means no such curve, though single readings can be large; an effect the other way counts as inactive or inconclusive.
SMILES,TDP43 rescue,Mito fusion yeast,Akt phos inh,CCT chaperon mod,aSyn rescue,Apoferritin bind
O=C(/C=C/c1c(Cl)cccc1Cl)N1CCN(c2ncccn2)CC1,11µM*,10%,i,-5,u,-17%
CCCCS(=O)(=O)c1oc(-c2ccc(F)cc2)nc1S(=O)(=O)c1ccccc1,14µM*,x,x,x,x,u
C[C@H](Cc1nc2c(cnn2-c2ccccc2Cl)c(=O)[nH]1)C(F)(F)F,x,x,x,x,x,-12%
COc1ccc(-n2cnnc2SCc2cnc(-c3ccccc3)s2)cc1,20µM*,8%,i,0,0%,u
CCn1c(-c2ccccc2)c(C(=O)CCl)c2ccccc21,0%,7%,i,-2,11µM*,u
Cc1ccc(C(=O)Nc2nc(-c3ccccn3)cs2)s1,u,u,i,-1,3.5µM*,x
COc1cccc(C(=O)Nc2ccccc2N2CCOCC2)c1,13µM*,6%,i,-7,-1%,-7%
Oc1ccc(-c2csc(Nc3ccccn3)n2)c(O)c1,20µM*,-5%,i,-3,-6%,-14%
O=C(CSc1nc2cc(Cl)ccc2o1)N1CCOCC1,-10%,-1%,i,-31*,-13%,-7%
O=C1CCCN1CCCNS(=O)(=O)c1cccs1,7%,x,i,0,-1%,x
CS(=O)(=O)N1CCN(/[N+]([O-])=N/Oc2ccc([N+](=O)[O-])cc2[N+](=O)[O-])CC1,x,x,x,x,-46%,x
COc1ccc2c(c1)CCCC2NS(=O)(=O)OCC(Cl)(Cl)Cl (stereo not drawn),35µM*,0%,i,-1,-3%,-17%
CCc1ccc2occ(CC(=O)NCc3ccccc3)c2c1,11µM*,x,x,x,x,-10%
CCOc1ccc(-c2ccc(C3=CC(=O)C[C@H](c4ccc(F)cc4)C3)cc2)cc1,11%,x,i,1,8%,x
CCCN1CNc2c(c(=O)[nH]c(=S)n2CCc2cccc(C)c2)C1,x,x,x,x,2%,x
O=C(/C=C/c1ccco1)Oc1cc(Br)cc(/C=N/NC(=O)c2ccccc2O)c1,7%,13%,i,-1,22µM*,-13%
CCCCCCCCCCCCCC[C@@H](O)[C@@H](O)[C@@H](N)CO,x,x,x,x,x,-6%
COc1c([N+](=O)[O-])ccc(N)c1N,x,x,x,x,-8%,x
CCCCOc1ccc(C(=O)NCCc2ccccc2)cc1,15%,2%,i,1,-1%,3%
CC(=Nc1ccccc1N)c1c(C)cc(=O)n(O)c1O,x,x,x,x,x,-11%
CCc1nnc(NC(=O)CSc2nc(-c3ccc(OC)cc3)ns2)s1,-2%,0%,i,-1,-7%,3%
COc1ccccc1CNc1ccc(-c2nc(C)no2)cc1[N+](=O)[O-],7%,x,x,x,x,-10%
CCc1nc2ccccc2c(C(=O)OCC(=O)N(C)Cc2ccccc2)c1C,35µM*,x,i,-1,3%,x
CCOC(=O)c1c(C)oc2cc(Br)c(O)c(Br)c12,13µM*,15%,i,-1,4%,-2%
CCOc1ccc(Cl)cc1-c1cc(C(=O)NCC2CCCCC2)[nH]n1,14µM*,x,i,0,-1%,x
SMILES,TDP43 rescue,Mito fusion yeast,Akt phos inh,CCT chaperon mod,aSyn rescue,Apoferritin bind
Cn1c(=O)[nH]c(=O)c2c1nc(OC(=O)c1ccccc1)n2CC(O)COc1ccc(F)cc1 (stereo not drawn),-14%,3%,i,1,2%,-8%
Cc1ccc(S(=O)(=O)N2CCN(Cc3cccc(F)c3)CC2)cc1,-13%,x,i,-1,10%,x
Cc1ccc(-c2cc(C(=O)N/N=C/c3cccnc3)c3ccccc3n2)cc1C,22µM*,x,i,1,-11%,x
COC/C=C/C1=CC(=O)C[C@H](c2ccc3c(c2)OCO3)C1,14µM*,-7%,i,0,2%,x
CC(C)(C)NS(=O)(=O)c1ccc(CCC(=O)Nc2ccc3c(c2)OCO3)cc1,-17%,-1%,i,-2,-1%,-2%
O=C(CSc1nncn1-c1ccccn1)Nc1cccc(Cl)c1,-6%[0.397 µM],-5%,i,-7,3%,-3%
Clc1ccccc1/C=C/c1nc(-c2cccnc2)no1,10µM*,5%,i,-2,-4%,-9%
O=C(Cn1nc(-c2ccc(Cl)cc2)ccc1=O)NCc1ccccc1Cl,u,x,x,x,22%,u
CCOC(=O)c1cc(-c2ccc3c(c2)OCO3)nc2onc(C)c12,19%,2%,-117%*,1,5%,3%
CCc1nc(SCC(=O)Nc2nc3c(s2)CCCC3)c2ccccc2n1,10µM*,-3%,i,2,-6%,-13%
COc1ccccc1C1c2c(-c3ccc(Cl)cc3)n[nH]c2C(=O)N1c1ccc(C)cc1 (stereo not drawn),19%,x,x,x,x,-5%
Oc1ccccc1-c1n[nH]c(-c2ccccc2O)n1,-19%,x,i,0,5%,x
COc1cccc(-c2nnc(SCC(=O)Nc3cc(C)ccc3OC)n2N)c1,0%,0%,-119%*,-4,1%,-20%
COc1ccc(C(=O)N2C=Cc3ccccc3C2C#N)cc1 (stereo not drawn),16µM*,x,i,-1,7%,x
COc1cc(OC)c(C2Nc3ccccc3-c3nnc(SCc4ccccc4)nc3O2)cc1OC (stereo not drawn),30%,x,x,x,x,u
CCOC(=O)CCN(c1ccccc1)S(=O)(=O)c1cc(-c2cc(C)no2)ccc1C,10%,x,x,x,x,9%
COc1cc(NC(=O)COc2cc3oc(=O)cc(C)c3cc2Cl)cc(OC)c1OC,2%,0%,x,-59*,0%,-6%
Cc1ccccc1NC(=S)NC(=O)C1CCCCC1,25%,-12%,i,0,0%,-22%
CC1CCN(C(=O)C2CCN(S(=O)(=O)c3cc(Cl)ccc3Cl)CC2)CC1,13µM*,2%,i,0,3%,0%
COC(=O)C1=C(C)N(Cc2ccccc2)C(=S)N[C@H]1c1ccccc1,13µM*,5%,i,0,21%,-13%
CCOC(=O)CSc1nc(C)c(CC)c(C)c1C(N)=O,17%,0%,i,-62*,10%,-7%
O=C(OCc1ccccc1)c1ccc(Br)o1,-11%,2%,-107%*,-4,-1%,-7%
